According to PubChem BioAssay (NCATS):
Values joined by “and” are separate entries in the source; they are usually repeats but may differ in a detail not shown here. Identical values can stand only once. Results filed as inconclusive are left out. Where a structure was tested more than once in an assay, its records may differ in their call. Active and inactive are the calls of the source. Unless noted, calls come from the whole dose curve; as a rule, active = well fitted curve in the direction sought with a large enough effect; inconclusive = small, poorly fitted or top-dose-only effect, or another doubt; inactive = no such curve, though single readings can be large; an effect the other way counts as inactive or inconclusive.

Assays:
[1] = High-throughput drug toxicity screening in the BPDCN cell line Cal-1 (AID 1224825; call rule not given here); details: Cal-1 BPDCN cell viability, qHTS; at 45.8 µM (top of the series) unless noted
Outline: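 CellTiter-Glo luminescence after 48 h compound exposure; percent activity scaled with DMSO as 100% and bortezomib (9.2 uM final) as 0%. Cal-1 cells seeded at 500/well in RPMI, 10% FBS, no phenol red.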

[2] = qHTS assay for measurement of the activity of small molecule inhibitors on Zika virus induced Caspase-3 activity in human iPSC derived neural progenitor cells (hNPCs) (AID 1224857); note: nearly all actives have a fitted effect of over 65% in size; note: potency is the fitted concentration of half-maximal effect
Outline: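 Human iPSC-derived neural progenitor cells pretreated 1 hr with compounds, then infected with Zika virus (2 FFU/cell) for 6 hours at 37 C. Caspase-3/7 measured by Caspase-Glo luminescence; % inhibition calculated from induction scaled to uninfected (0%) and infected (100%) wells.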

[3] = qHTS assay for measurement of the activity of small molecule inhibitors on Zika virus induced Caspase-3 activity in human astrocytoma cells (AID 1224859); note: potency is the fitted concentration of half-maximal effect
Outline: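 SNB-19 astrocytoma cells, 250/well, pretreated 1 h with compounds, then Zika virus at 2 FFU/cell for 6 h at 37 C; Caspase-Glo 3/7 luminescence after 30 min; percent inhibition normalised to uninfected and infected controls.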

[4] = qHTS Screen of the MIPE 4.0 Collection Against Ewings Sarcoma (TC71) (AID 1259253); note: nearly all actives have a fitted effect of over 40% in size; note: potency is the fitted concentration of half-maximal effect
Outline: (§1)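 Viability screen: 48 h incubation at 37C, 95% humidity, 5% CO2 with serially titrated compound, followed by CellTiter-Glo readout.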

[5] = qHTS Screen of the MIPE 4.0 Collection Against Ewings Sarcoma (EW8) (AID 1259255); note: nearly all actives have a fitted effect of over 35% in size; note: potency is the fitted concentration of half-maximal effect;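 for viability: 100% = DMSO-treated cells and 0% = medium-only wells without cells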
Outline: as §1

[6] = qHTS Screen of the MIPE 4.0 Collection Against Ewings Sarcoma (TC32) (AID 1259256); note: nearly all actives have a fitted effect of over 45% in size; note: potency is the fitted concentration of half-maximal effect
Outline: as §1

[7] = qHTS of pediatric cancer cell lines to identify multiple opportunities for drug repurposing: Primary screen for DAOY cells (AID 1347090); note: nearly all actives have a fitted effect of over 55% in size; note: potency is the fitted concentration of half-maximal effect
Outline: (§2)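 Viability measured as metabolically active cells via CellTiter-Glo luminescence following 48 hours of compound exposure, 11-point dilutions in confirmatory testing. 500-1,000 cells/well plated 5 hours before dosing; controls were DMSO and 2.3 µM bortezomib.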

[8] = qHTS of pediatric cancer cell lines to identify multiple opportunities for drug repurposing: Primary screen for SJ-GBM2 cells (AID 1347091); note: potency is the fitted concentration of half-maximal effect
Outline: as §2

[9] = qHTS of pediatric cancer cell lines to identify multiple opportunities for drug repurposing: Primary screen for SK-N-MC cells (AID 1347093); note: potency is the fitted concentration of half-maximal effect
Outline: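 Metabolically active cells were quantified by ATP-dependent luminescence (CellTiter-Glo, 15 min at room temperature) following 48 h treatment. Cells had been plated at 500-1,000 per well and settled for 5 h beforehand.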

[10] = qHTS Screen of the MIPE 4.0 Collection Against Ewings Sarcoma (RDES) (AID 1259252); note: potency is the fitted concentration of half-maximal effect; nearly all actives have a fitted effect of over 35% in size
Outline: as §1

[11] = NS1 protein of Zika virus - qHTS assay to identify small molecule inhibitors in human HEK 293 cells (AID 1347053); note: nearly all actives have a fitted effect of over 55% in size; note: potency is the fitted concentration of half-maximal effect
Outline: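 Readout was TR-FRET using paired anti-NS1 antibodies after 24 h infection of HEK 293 cells with ZIKV MR766 (MOI = 0.5). Compound preceded virus by 1 h; reduced signal reflects lower NS1 expression.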

[12] = P-glycoprotein substrates identified in KB-8-5-11 adenocarcinoma cell line, qHTS therapeutic library screen (AID 1346987); note: nearly all actives have a fitted effect of over 65% in size; note: potency is the fitted concentration of half-maximal effect
Outline: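 Compounds are pinned in dose-response onto KB-8-5-11 cells (500 cells/well, colchicine-free medium) and left 72 h at 37 degree C. CellTiter-Glo luminescence then yields AC50 values.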

[13] = qHTS of pediatric cancer cell lines to identify multiple opportunities for drug repurposing: Primary screen for TC32 cells (AID 1347089); note: nearly all actives have a fitted effect of over 60% in size; note: potency is the fitted concentration of half-maximal effect
Outline: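 Luminescent CellTiter-Glo read-out of metabolically active TC32 cells after 48 h compound exposure. Primary: MIPE 11-point, 0.78 nM–46 µM; NPC 8-point, 0.59 nM–46 µM. Confirmatory: 11-point dilutions.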

[14] = qHTS of pediatric cancer cell lines to identify multiple opportunities for drug repurposing: Primary screen for A673 cells (AID 1347092); note: nearly all actives have a fitted effect of over 45% in size; note: potency is the fitted concentration of half-maximal effect
Outline: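 A673 cells (500-1,000 cells/well in growth media) were pre-incubated 5 h at 37 degrees C, then exposed to compounds for 48 h. Viability was read as CellTiter-Glo luminescence; concentration-response curves came directly from the primary screen.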

[15] = qHTS of pediatric cancer cell lines to identify multiple opportunities for drug repurposing: Primary screen for BT-37 cells (AID 1347094); note: potency is the fitted concentration of half-maximal effect
Outline: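 Viability was measured as metabolically active cells after 48 hours of treatment, read by CellTiter-Glo luminescence. Compounds were tested at multiple final concentrations, giving concentration-response curves.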

[16] = P-glycoprotein substrates identified in KB-3-1 adenocarcinoma cell line, qHTS therapeutic library screen (AID 1346986); note: nearly all actives have a fitted effect of over 60% in size;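 note: potency is the fitted concentration of half-maximal effect; potency is for cytotoxicity meaning loss of cell viability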
Outline: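 In 1536-well format, 500 cells/well received pinned compound titrations and were incubated 72 h, 5% CO2. Viability was read by CellTiter-Glo; cytotoxic if AC50 < 10 uM and efficacy >50%.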

| SMILES | viability (% of control) [1] | Potency [2] | Potency [3] | Potency [4] | Potency [5] | Potency [6] | Potency [7] | Potency [8] | Potency [9] | Potency [10] | Potency [11] | Potency [12] | Potency [13] | Potency [14] | Potency [15] | Potency [16] |
| --- | --- | --- | --- | --- | --- | --- | --- | --- | --- | --- | --- | --- | --- | --- | --- | --- |
| O=C(Nc1nnc(-c2ccco2)o1)c1cc(-c2ccccc2)nc2ccccc12 | 17.3% | inactive | inactive | 16.6 µM (active) | 23.5 µM (active) | 13.2 µM (active) | 14.8 µM (active) | 7.43 µM (active) | 11.8 µM (active) |  |  |  |  |  |  |  |
| Cc1cnc(NC(=O)Nc2cc(Br)c(C)cc2OC[C@@H]2CNCCO2)cn1 | 7.84% | inactive | inactive | 0.59 µM (active) | 0.833 µM (active) |  |  | 1.18 µM (active) | 0.166 µM (active) | 2.35 µM (active) | 6.62 µM (active) |  |  |  |  |  |
| NC(=O)Nc1cc(-c2ccc(CN3CCOCC3)cc2)sc1C(N)=O | 6.64% | inactive | inactive | 0.332 µM (active) | 0.0935 µM (active) | 0.187 µM (active) |  | 0.059 µM (active) | 0.105 µM (active) |  |  | 1.48 µM (active) | 0.523 µM (active) | 5.9 µM (active) | 21.7 µM (active) |  |
| Cn1cc(C2=C(c3c4n(c5ccccc35)CCC(CN)C4)C(=O)NC2=O)c2ccccc21 (configuration not stated) | 2.84% | inactive | inactive | 16.6 µM (active) | 18.7 µM (active) |  |  | 14.8 µM (active) |  | 16.6 µM (active) | 13.2 µM (active) |  |  | 5.9 µM (active) | 27.3 µM (active) |  |
| Cc1cc(C(=O)NOCCO)c(Nc2ccc(I)cc2F)n(C)c1=O | 30.2% | inactive | inactive | inactive | inactive | inactive | inactive | inactive | 0.662 µM (active) |  | inactive | inactive | inactive |  |  | inactive |
| COc1cccc2c1C(=O)c1c(O)c3c(c(O)c1C2=O)C[C@@](O)(C(C)=O)C[C@H]3O[C@H]1C[C@H](N)[C@H](O)[C@H](C)O1 | 3.72% | inactive | inactive | 0.0662 µM (active) | 0.0526 µM (active) |  | 0.187 µM (active) | 0.0662 µM (active) | 0.0469 µM (active) | 0.0418 µM (active) |  |  | 0.234 µM (active) | 0.0469 µM (active) | 0.0273 µM (active) |  |
| CC1=C(C(=O)Nc2cc3cn[nH]c3cc2F)C(c2ccc(Cl)cc2F)N=C(c2ccnc(Cl)c2)N1 (configuration not stated) | 3.35% | inactive | inactive | 14.8 µM (active) | 26.4 µM (active) | 16.6 µM (active) | inactive | 5.9 µM (active) | 11.8 µM (active) |  | inactive |  |  |  | 24.3 µM (active) | 20.6 µM (active) |
| COc1cc2ncnc(Nc3cccc(Br)c3)c2cc1OC | 5.16% | inactive | inactive | 0.59 µM (active) | 1.48 µM (active) | 0.833 µM (active) |  | 20.9 µM (active) | 0.0118 µM (active) |  | inactive | inactive | inactive | 0.0059 µM (active) |  | inactive and 18.4 µM (active) |
| CCOc1cc2ncc(C#N)c(Nc3ccc(OCc4ccccn4)c(Cl)c3)c2cc1NC(=O)C=CCN(C)C | 13.3% | inactive | inactive | 2.35 µM (active) | 6.62 µM (active) |  |  | 1.18 µM (active) | 0.105 µM (active) | 0.118 µM (active) | inactive |  |  |  | 1.09 µM (active) |  |
| Cc1nc(NC(=O)N2CCC[C@@H]2C(N)=O)sc1-c1ccnc(C(C)(C)C(F)(F)F)c1 | 65.8% | inactive | inactive | 11.8 µM (active) | 23.5 µM (active) |  | 7.43 µM (active) | 5.9 µM (active) | 0.059 µM (active) | 1.48 µM (active) | inactive |  |  |  |  |  |
| O=C(Nc1cccc(Nc2ncc(Br)c(NCCc3cnc[nH]3)n2)c1)N1CCCC1 | 2.84% | inactive | inactive | 6.62 µM (active) | 0.235 µM (active) | 0.296 µM (active) | 18.7 µM (active) | 5.9 µM (active) | 0.332 µM (active) |  | 10.5 µM (active) |  | 0.93 µM (active) |  |  |  |
| N#CNC(=NCCCCCCOc1ccc(Cl)cc1)Nc1ccncc1 | 2.53% | inactive | inactive | 0.0013 µM (active) | 0.003 µM (active) | inactive |  | 0.001 µM (active) |  |  | inactive | 0.0042 µM (active) | 0.0033 µM (active) | 0.0023 µM (active) | 0.0039 µM (active) |  |
| C[C@H](NC(=O)Cc1cc(F)cc(F)c1)C(=O)N[C@H](C(=O)OC(C)(C)C)c1ccccc1 | 96.1% | inactive | inactive | inactive | inactive | inactive |  |  | 14.8 µM (active) |  | inactive | 18.7 µM (active) | inactive |  | inactive |  |
| Cc1[nH]c(C=C2C(=O)Nc3ccccc32)c(C)c1CCC(=O)O | 5.24% | 16.6 µM (active) | 11.8 µM (active) | 0.296 µM (active) | 0.235 µM (active) |  |  |  | 0.59 µM (active) | 0.209 µM (active) | inactive |  | 7.39 µM (active) | 1.18 µM (active) | 0.863 µM (active) |  |
| CC(=O)NC(CS)C(=O)O (configuration not stated) | 93.6% | inactive | inactive | inactive | inactive | inactive | inactive | inactive | inactive |  |  | inactive | inactive | inactive |  |  |
